Assay results from PubChem BioAssay (NCI).
About 79,000 compounds went through this panel and 15% of them were active in at least one assay; those are over-represented in the sample as a whole. Cut-off read from the data, not from the text of the source: active = growth inhibition above about 70%; inactive = the rest.

Tests used:
[1] = NCI Yeast Anticancer Drug Screen. Data for the rad50 strain (AID 155);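 note: 0% = growth of vehicle-only cultures of the same strain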; details: S. cerevisiae rad50 strain growth inhibition; at 50.0 µM; hits give high values
Outline: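 Relative growth inhibition (compound vs vehicle) was measured in yeast with a defined repair-gene alteration.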

[2] = NCI Yeast Anticancer Drug Screen. Data for the mec2-1 strain (AID 157); details: S. cerevisiae mec2-1 strain, at 50.0 µM, hits give high values
Outline: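 Vehicle-treated cultures served as reference for growth inhibition of compound-exposed mec2-1 yeast.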

[3] = NCI Yeast Anticancer Drug Screen. Data for the sgs1 mgt1 strain (AID 161);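 note: 0% = growth of cultures given vehicle only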; details: S. cerevisiae sgs1 mgt1 strain, at 50.0 µM, hits give high values
Outline: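 Read-out: growth inhibition vs vehicle controls. Cells: mutant yeast strain deficient in DNA damage repair.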

[4] = NCI Yeast Anticancer Drug Screen. Data for the cln2 rad14 strain (AID 165);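 note: 0% = growth equal to vehicle treated cultures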; details: S. cerevisiae cln2 rad14 strain, at 50.0 µM, hits give high values
Outline: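 Each compound was tested on cln2 rad14 yeast. Inhibition of growth was calculated against vehicle-exposed controls.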

[5] = NCI Yeast Anticancer Drug Screen. Data for the bub3 strain (AID 167); details: S. cerevisiae bub3 mutant strain, at 50.0 µM, hits give high values
Outline: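 Screening used yeast with an engineered genetic alteration affecting cell cycle control. Compound-exposed cultures were compared with vehicle cultures, and reduced growth was taken as inhibition.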

[6] = NCI Yeast Anticancer Drug Screen. Data for the mlh1 rad18 strain (AID 175); details: S. cerevisiae mlh1 rad18 strain growth inhibition; at 50.0 µM; hits give high values
Outline: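 Vehicle-treated cultures served as the reference for growth inhibition in a yeast strain carrying DNA damage repair alterations exposed to each compound.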

Measured: growth inhibition

O=C1NC2(CCCC2)C(=O)NC12CCCC2
inactive: [1] -21.1% | [2] -22.1% | [3] -1.45% | [4] -13.2% | [5] -26.2% | [6] 1.35%

C[CH2][Ge]([CH2]C)[CH2]C.C[CH2][Ge]([CH2]C)[CH2]C.C[CH2][Ge]([CH2]C)[S][Ge]([CH2]C)[CH2]C
inactive: [1] 25.1% | [2] 29.5% | [3] 52.7% | [4] 40.4% | [5] 35.9% | [6] 6.75%

NCC(O)CSc1ccccc1 (centres undefined)
inactive: [1] -10.6% | [2] 4.15% | [3] -6.85% | [4] -16.7% | [5] -1.3% | [6] -6.8%

Cn1cnc([N+](=O)[O-])c1Sc1nccn1-c1ccccc1
inactive: [1] -10.8% | [2] -7.1% | [3] -7.8% | [4] 22.2% | [5] 0.75% | [6] -2.85%

O=C1C(Cl)(Cl)C(=O)C(Cl)(Cl)C(=O)C1(Cl)Cl
inactive: [1] 20.2% | [2] 24.5% | [3] 47% | [4] 0.4% | [5] 16.3% | [6] 31.7%

CC1CCCC(C)N1 (centres undefined)
inactive: [1] 2.5% | [2] -9.05% | [3] -1.75% | [4] -1.95% | [5] 1.5% | [6] 10.8%

CC(C)(C=O)OC(=O)c1cc([N+](=O)[O-])cc([N+](=O)[O-])c1
inactive: [1] 7.2% | [2] -14.2% | [3] 27.4% | [4] 29.8% | [5] -8% | [6] 1.6%

[Cl][Pt+2][Cl].[NH-]C1CCC1[NH-] (centres undefined)
inactive: [1] 4.7% | [2] -9.3% | [3] -12% | [4] -24.4% | [5] -4.1% | [6] 10.5%

COc1cc2nc(C(O)C(O)c3nc4cc(OC)c(OC)cc4[nH]3)[nH]c2cc1OC (centres undefined)
inactive: [1] -8% | [2] 3.35% | [3] 19.6% | [4] 6.85% | [5] -1.1% | [6] 38.7%

NC1CCC2(O)c3ccccc3C2C1 (centres undefined)
inactive: [1] -0.95% | [2] 0.05% | [3] 22.2% | [4] 18.9% | [5] 5.7% | [6] 7.35%

CC(C)Cc1[nH]nc2c1C(=O)C(Nc1ccccc1)=CC2=O
inactive: [1] 22.5% | [2] 25.3% | [3] 12.6% | [4] -7.65% | [5] 2.75% | [6] 23.4%

CC12CCC(CC1)C(C)(C)N=C(N)S2
inactive: [1] -3.1% | [2] -10.8% | [3] -2.75% | [4] -18% | [5] -11.2% | [6] -20%

C/C=C/C1N(C)CCCN1C
inactive: [1] -2% | [2] -7.55% | [3] -7.25% | [4] 18% | [5] -25.9% | [6] 8.55%

COc1cccc(OC)c1C
inactive: [1] 15.1% | [2] -11.1% | [3] -10.6% | [4] 14.6% | [5] -4.25% | [6] 16.6%

CC1(C)OC(=O)N=C1c1ccc(Cl)cc1
inactive: [1] -20.2% | [2] -10% | [3] -19.8% | [4] 12.5% | [5] -20% | [6] -12.2%

COc1ccc(C(C)=O)c(C)c1OC
inactive: [1] 22.6% | [2] 3.65% | [3] 19.6% | [4] 10.4% | [5] -22.2% | [6] 15.2%

O=C(O)c1ccccc1CC(Cc1ccccc1)C(=O)O (centres undefined)
inactive: [1] -14.7% | [2] -3.4% | [3] -10.9% | [4] -8.5% | [5] -12.4% | [6] 14%

N#CCC(=O)c1ccccc1C(=O)O
inactive: [1] -4.45% | [2] -38.8% | [3] 4.7% | [4] 4.65% | [5] -6.2% | [6] 17.6%

CCC(=O)Nc1cc(Cl)ccc1C
inactive: [1] 46.6% | [2] 31.4% | [3] 26.3% | [4] 23.4% | [5] 9.25% | [6] 26.3%

O=C(Nc1c(Cl)cccc1Cl)Oc1cccnc1
inactive: [1] 0% | [2] -19.8% | [3] -9.1% | [4] 2.55% | [5] -23.1% | [6] -1.05%

N#CCOc1ccc(Cl)cc1
inactive: [1] -10.7% | [2] -16.2% | [3] -13.1% | [4] -53.2% | [5] 1.8% | [6] -3.65%

NC(CCS(N)(=O)=O)C(=O)O (centres undefined)
inactive: [1] -9.45% | [2] -5.3% | [3] -1.85% | [4] -2.7% | [5] 5.5% | [6] -10.9%

COC(=O)C(=O)C1CSC2=C(CS(=O)(=O)c3ccccc32)C1=O (centres undefined)
inactive: [1] -4.55% | [2] -9.5% | [3] -10.6% | [4] -2.15% | [5] -17.5% | [6] -2.1%

C/C(Nc1ccc(Cl)cc1)=C1/CCOC1=O
inactive: [1] 19.1% | [2] 5.7% | [3] 35.5% | [4] 13.1% | [5] 11.7% | [6] -24.9%

CCC1C2C=CC(CC2)N1S(=O)(=O)c1ccc(C)cc1 (centres undefined)
inactive: [1] -0.7% | [2] -9.1% | [3] 10.8% | [4] 30% | [5] 13.2% | [6] -6.05%

O=[N+]([O-])c1cccc(N=C2c3ccccc3CN2c2cccc([N+](=O)[O-])c2)c1
inactive: [1] -23.4% | [2] 5.8% | [3] -5.3% | [4] 26.7% | [5] 11.5% | [6] -0.4%

CC(=O)CC(=O)Nc1ccc(Cl)cc1
inactive: [1] -2.75% | [2] -27.9% | [3] 12.2% | [4] 3.85% | [5] -5.55% | [6] 8.45%

CN1C(C(=O)O)CCC1C(=O)O (centres undefined)
inactive: [1] -1.2% | [2] 7.6% | [3] 6.55% | [4] -31.8% | [5] -0.4% | [6] 2%

COC(=O)CCSC(=S)NCc1ccccc1
inactive: [1] -14.4% | [2] -30.1% | [3] -20% | [4] -222% | [5] -3.45% | [6] -12.7%

O=C1NC(=O)C(c2ccccc2)(c2ccsc2)N1 (centres undefined)
inactive: [1] 12.3% | [2] -4.3% | [3] 1.95% | [4] 10.6% | [5] 1% | [6] 13.6%

CSc1ccc2c(=O)c(C(=O)O)c[nH]c2c1
inactive: [1] -0.05% | [2] 15.7% | [3] 5.25% | [4] 1.75% | [5] 10.3% | [6] 5.85%

O=C(O)COc1cc(Cl)cc(F)c1Cl
inactive: [1] -23.6% | [2] 4.1% | [3] -9.4% | [4] -33.2% | [5] -7.85% | [6] -2.55%

COc1ncnc2ccccc12
inactive: [1] -30.9% | [2] -16.8% | [3] -20.8% | [4] -32.8% | [5] -25.2% | [6] -25.1%

O=C(O)/C=C(/CC(=O)O)c1ccc(O)cc1
inactive: [1] -14.9% | [2] -21.7% | [3] -9.9% | [4] -4.55% | [5] -18.6% | [6] -14.3%

O=C(O)C1CSC2(CCCN(Cc3ccccc3)C2)N1 (centres undefined)
inactive: [1] -17.7% | [2] -29.4% | [3] -5.85% | [4] -3.7% | [5] -17.1% | [6] 5.2%

Nc1nnc(-c2ccccc2)nn1
inactive: [1] 4.05% | [2] 4% | [3] 12.1% | [4] -1.15% | [5] 6.55% | [6] 9.25%

O=C1c2ccccc2-c2ccc3c4ccc5c6c(ccc(c7ccc1c2c73)c64)-c1ccccc1C5=O
inactive: [1] 25% | [2] -5.4% | [3] 11.1% | [4] -30.4% | [5] 5.75% | [6] 18.4%

Cc1ncc(-c2ccccc2)o1
inactive: [1] -20.2% | [2] -21.2% | [3] -1.75% | [4] -7% | [5] -19.9% | [6] -15.7%

C[C@H](N)C(=O)/C=C/c1ccccc1
inactive: [1] -18.8% | [2] -30.6% | [3] -6.05% | [4] 14.9% | [5] 8.8% | [6] -8.5%
